# High-throughput results: PubChem BioAssay, National Center for Advancing Translational Sciences (NCATS)
# Only some compounds are listed: those with a hit (about 11% of all), similar ones and a draw of the others.
# L3MBTL1 inh: inhibitors of human L3MBTL1; Potency, µM (top dose mostly 57.1 µM), without a hit: at the top dose activity, negative = inhibition, actives largely listed as inhibitors; AlphaScreen L3MBTL1–H3K9me1 peptide binding; actives 0.66% (n = 230,000); Q9Y468; also: % is scaled to controls: 0 for no effect and ±100 for the full control effect; nearly all actives have a fitted effect of over 60% in size
#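 L3MBTL1 (50 nM) pre-complexed 30 min with biotinylated H3(1-15)K9me1 peptide (75 nM), then compounds added for 30 min at room temperature; AlphaScreen streptavidin donor/nickel chelate acceptor beads (10 ug/mL final) read after 30 min dark incubation.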
# G9a block: inhibitors of human histone lysine methyltransferase G9a; Q96KQ7; G9a H3K9 monomethylation, AlphaScreen, 2 h; Potency, µM (series often up to 102 µM), for the others: at the highest dose activity, negative = inhibition, actives largely listed as inhibitors; actives 8.8% (n = 350,000); also: % is scaled to controls: 0 for no effect and ±100 for the full control effect; nearly all actives have a fitted effect of over 75% in size
#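 Step 1: enzyme (final 20 nM) with compound, 15 min RT. Step 2: substrate peptide 500 nM and SAM 20 uM, 2 h RT. Step 3: anti-H3K9me1 antibody and AlphaScreen beads, 10 min, then plate read.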
# JMJD2A Tudor: JMJD2A Tudor domain (human) inhibition; O75164; AlphaScreen JMJD2A-Tudor / H3K4me3 peptide binding; Potency, µM (series often up to 114 µM), inactives show at the top dose activity change, negative = inhibition, usual class: inhibitors; actives 4.4% (n = 390,000); also: % is scaled to controls: 0 for no effect and ±100 for the full control effect; nearly all actives have a fitted effect of over 50% in size
# HP1b chromo inh: HP1-beta chromodomain-methylated histone interaction inhibition; AlphaScreen HP1-beta / biotin-H3K9me3 peptide binding; P83916; Potency, µM (series often up to 114 µM), inactives show at the top dose activity change, negative = inhibition, hits mostly inhibitors; actives 0.56% (n = 390,000); also: nearly all actives have a fitted effect of over 70% in size
#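 HP1-beta protein (50 nM final) preincubated 30 min at room temperature with biotinylated H3(1-18)K9me3 peptide (50 nM) in PBS pH 7.4, 0.01% Tween-20, then compound added for 30 min. AlphaScreen streptavidin donor/nickel chelate acceptor beads (10 ug/mL final), 30 min dark, luminescence read.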
# BAZ2B inh: BAZ2B (human) inhibition; Q9UIF8; AlphaScreen BAZ2B-H3K14Ac peptide displacement; Potency, µM (highest dose often 114 µM), for inactives: at the highest dose activity change, negative = inhibition, actives largely listed as inhibitors; actives 4.4% (n = 360,000); AID 504333; also: % is scaled to controls: 0 for no effect and ±100 for the full control effect; nearly all actives have a fitted effect of over 60% in size
# Target sequence (Q9UIF8 whole entry, looked up): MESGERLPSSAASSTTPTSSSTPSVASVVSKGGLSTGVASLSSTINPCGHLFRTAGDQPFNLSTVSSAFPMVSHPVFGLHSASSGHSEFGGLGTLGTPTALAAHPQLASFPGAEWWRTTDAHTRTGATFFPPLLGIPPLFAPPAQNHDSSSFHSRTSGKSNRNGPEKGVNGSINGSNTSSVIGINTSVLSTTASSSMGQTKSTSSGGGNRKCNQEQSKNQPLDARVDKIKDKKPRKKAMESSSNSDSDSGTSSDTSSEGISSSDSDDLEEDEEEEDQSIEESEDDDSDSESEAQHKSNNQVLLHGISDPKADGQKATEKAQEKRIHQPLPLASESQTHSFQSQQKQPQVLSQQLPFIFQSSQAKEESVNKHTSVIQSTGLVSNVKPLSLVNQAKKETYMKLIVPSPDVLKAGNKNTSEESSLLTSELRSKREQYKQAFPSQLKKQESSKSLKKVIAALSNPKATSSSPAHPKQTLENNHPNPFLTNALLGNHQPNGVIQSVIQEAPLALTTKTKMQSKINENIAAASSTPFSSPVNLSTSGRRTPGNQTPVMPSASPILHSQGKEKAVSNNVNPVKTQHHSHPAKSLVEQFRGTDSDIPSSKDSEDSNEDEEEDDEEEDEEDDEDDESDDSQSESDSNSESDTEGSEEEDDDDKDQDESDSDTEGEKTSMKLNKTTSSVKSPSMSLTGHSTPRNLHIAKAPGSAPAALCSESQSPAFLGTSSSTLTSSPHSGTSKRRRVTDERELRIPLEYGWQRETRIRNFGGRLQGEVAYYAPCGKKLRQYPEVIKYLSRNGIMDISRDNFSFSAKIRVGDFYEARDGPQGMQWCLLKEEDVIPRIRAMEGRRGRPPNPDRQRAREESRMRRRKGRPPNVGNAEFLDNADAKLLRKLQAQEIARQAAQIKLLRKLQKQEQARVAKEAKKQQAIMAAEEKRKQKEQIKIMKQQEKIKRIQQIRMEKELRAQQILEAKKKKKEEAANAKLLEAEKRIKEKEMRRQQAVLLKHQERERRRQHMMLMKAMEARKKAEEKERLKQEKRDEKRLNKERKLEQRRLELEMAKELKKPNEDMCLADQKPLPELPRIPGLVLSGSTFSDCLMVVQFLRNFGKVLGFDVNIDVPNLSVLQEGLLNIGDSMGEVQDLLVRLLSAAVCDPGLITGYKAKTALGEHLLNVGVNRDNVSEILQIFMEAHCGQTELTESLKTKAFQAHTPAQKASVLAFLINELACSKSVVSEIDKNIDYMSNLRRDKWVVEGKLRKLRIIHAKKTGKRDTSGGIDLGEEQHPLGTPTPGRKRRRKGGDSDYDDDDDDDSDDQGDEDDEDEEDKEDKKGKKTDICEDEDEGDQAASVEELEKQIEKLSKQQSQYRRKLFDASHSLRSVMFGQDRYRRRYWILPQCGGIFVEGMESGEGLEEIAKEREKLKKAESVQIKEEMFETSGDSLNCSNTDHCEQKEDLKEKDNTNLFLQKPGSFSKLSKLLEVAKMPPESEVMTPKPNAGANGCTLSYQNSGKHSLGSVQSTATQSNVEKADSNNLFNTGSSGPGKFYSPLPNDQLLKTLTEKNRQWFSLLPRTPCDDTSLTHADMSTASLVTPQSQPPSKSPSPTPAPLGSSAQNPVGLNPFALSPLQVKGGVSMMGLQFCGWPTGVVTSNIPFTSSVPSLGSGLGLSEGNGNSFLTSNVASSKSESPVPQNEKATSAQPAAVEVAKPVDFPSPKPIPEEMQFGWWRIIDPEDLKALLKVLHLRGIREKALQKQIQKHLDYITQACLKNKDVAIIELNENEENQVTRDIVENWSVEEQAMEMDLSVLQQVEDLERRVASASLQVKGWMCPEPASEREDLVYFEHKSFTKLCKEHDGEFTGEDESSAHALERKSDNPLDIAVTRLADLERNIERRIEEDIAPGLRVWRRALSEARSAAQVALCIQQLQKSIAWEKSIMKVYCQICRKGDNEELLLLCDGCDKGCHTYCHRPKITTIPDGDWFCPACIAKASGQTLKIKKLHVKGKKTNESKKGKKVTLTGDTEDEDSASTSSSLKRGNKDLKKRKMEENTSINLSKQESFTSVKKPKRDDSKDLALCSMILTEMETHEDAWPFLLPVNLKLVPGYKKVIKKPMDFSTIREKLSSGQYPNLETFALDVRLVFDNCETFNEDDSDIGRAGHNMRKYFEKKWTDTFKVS
#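 BAZ2B (50 nM) with biotin-H3(5-23)K14Ac peptide (50 nM) in PBS pH 7.4, 0.01% Tween-20, preformed 30 min, then compound 30 min at room temperature; top concentration 110uM. AlphaScreen streptavidin donor/nickel chelate acceptor beads (10 ug/mL final), 20 min dark, signal read.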
# * hit, by the source's call; ? = inconclusive; · = no result given; ! = not active in a repeat; [ ] = remark or other dose. Calls follow the shape of the dose curve; as a rule, active = well fitted inhibition curve with a large enough effect; inconclusive = small, poorly fitted or top-dose-only effect; inactive = no such curve, though single readings can be large or run the other way. Potency is read from the fitted curve at half-maximal effect.
SMILES,L3MBTL1 inh,G9a block,JMJD2A Tudor,HP1b chromo inh,BAZ2B inh
CCOC(=O)C1CN(c2cc3c(cc2F)c(=O)c(C(=O)O)cn3CC)OC1C(=O)OCC (centres undefined),11%,40µM*,56µM*,13%,?
COc1cccc(C2C(=O)N(C3CCCCC3)CC(=O)N2Cc2ccc(Cl)cc2)c1 (centres undefined),·,-1%[59 µM],4%,36%,-3%
O=C(CSc1nnnn1-c1ccc(F)cc1)Nc1ccccc1F,5%,·,-10%,14%,5%
Cc1ccc(NS(=O)(=O)c2cc(NC(=O)c3ccc4c(c3)NC(=O)CS4)ccc2C)c(C)c1,-10%,7.9µM*,?,?,-24%
O=C(COC(=O)c1ccc(OC(F)F)cc1)NCCC1=CCCCC1,5%,3%[59 µM],-17%,30%,-1%
CCOc1ccc(NC(=O)CN(C)C(=O)c2ccc(N3CCCC3)c([N+](=O)[O-])c2)cc1OCC,-3%,-2%[2.33 µM],-34%,-17%,?
CC1=CC2=NC(=O)/C(=C\c3ccc(-c4cccc(Cl)c4)o3)C(=N)N2O1,1%,1%[59 µM],-1%,22%,3%
O=C(CN1CCCCCC1)Nc1nc2ccccc2s1,·,·,22µM*,?,·
NC(=S)NN=C1c2ccccc2-c2ccccc21,·,-25%,50µM*,?,?
Cc1ccc(-c2ccc(/C=C3\SC(N4CCOCC4)=NC3=O)o2)cc1,·,32µM*,-16%[11.4 µM],-29%,·
CCOC(=O)CCc1c(C)nc(SCC(=O)O)c(C#N)c1C,2%,8.9µM*,25µM*,11%,9%
O=C(O)/C=C/C(=O)Nc1ccccc1-c1ccccc1NC(=O)/C=C/C(=O)O,-13%,10µM*,79µM*,33%,-1%
Cc1ccc(NC(=O)C2CCCN2S(=O)(=O)c2cccc3cccnc23)cc1 (centres undefined),·,1%[59 µM],-19%,12%,-1%
COc1ccc(C2=C/C(=C\c3cccc(OC(C)=O)c3)C(=O)O2)cc1,38%,-7%[59 µM],16%,64%,26%
C[C@H]1CN([C@@H](C)CO)C(=O)Cc2cc(NC(=O)CCN3CCOCC3)ccc2O[C@@H]1CN(C)Cc1ccc(Oc2ccccc2)cc1,-3%,·,45µM*,-18%,·
COc1ccc(CCC(=O)Nc2ccc(C)c([N+](=O)[O-])c2)cc1,-20%,10µM*,?,-26%,?
CC(Sc1nnc(NCc2ccccc2)s1)C(=O)Nc1ccc2c(c1)C(=O)c1ccccc1C2=O (centres undefined),-9%,3.2µM*,?,-16%,?
Cc1ccc(C)n1-c1ccc(C(=O)NN)cc1,11%,45%[59 µM],50µM*,11%,8%
COc1ccc(N2CC(NC(=O)C(=O)c3c[nH]c4ccccc34)CC2=O)cc1 (centres undefined),·,5%[59 µM],5%,30%,4%
COc1ccc(S(=O)(=O)NCCSCc2ccco2)cc1OC,·,12%[12.7 µM],-34%,8%,56µM*
COc1ccc(S(=O)(=O)N2CCOCC2)cc1NC(=O)Cc1coc2cc(C)c(C)cc12,·,50µM*,-17%,27%,-15%
CC1CC(C)CN(CCCn2c(=S)[nH]c3ccccc3c2=O)C1 (centres undefined),·,79µM*,-15%,50%,1%
CC(C)OC(=O)c1cc2c(ccn2C)n1CC(=O)N(Cc1ccccc1)c1ccc(F)cc1,-16%,28µM*,18µM*,?,40µM*
CN(C(=O)COC(=O)/C=C/c1ccc(Cl)c(Cl)c1)c1c(N)n(Cc2ccccc2)c(=O)[nH]c1=O,3%,-34%,-17%,16%,-7%
Cc1nn(-c2cccc(Cl)c2)c2nc(-c3ccco3)cc(C(=O)O)c12,·,10µM*,-27%,11%,?
SMILES,L3MBTL1 inh,G9a block,JMJD2A Tudor,HP1b chromo inh,BAZ2B inh
CCc1cccc(NC(=O)c2cc3c(=O)n(Cc4ccc(OC)cc4)ccc3nc2C)c1,·,-21%[59 µM],-14%,27%,-8%
O=C(COc1ccccc1Cl)NNC(=O)c1ccc2c(=O)n3c(nc2c1)CCC3,0%,10%[2.33 µM],-10%,41%,5%
COc1ccc(OCC(=O)OCc2cc(=O)n3nc(C4CC4)sc3n2)cc1,·,6%[59 µM],-20%,-18%,-7%
Cc1nc2ccc(NC(=O)c3cc(Cl)ccn3)cc2s1,·,45µM*,-34%,19%,79µM*
COc1ccccc1N=Nc1nc(-c2ccccc2)c(-c2ccccc2)[nH]1,?,?,7.1µM*,-71%,10µM*
COC(=O)C1=C(C)N(Cc2cccnc2)C(=O)/C1=C\c1cccs1,?,·,·,·,28µM*
CCN(Cc1ccccc1)C(=O)CCS(=O)(=O)c1cc2c(cc1Cl)NC(=O)CO2,3%,50µM*!,-4%,50%,4%
O=C(O)c1ccc(/C=N/n2cc(-c3ccccc3)[nH]c2=S)cc1,11%,·,2.8µM*,41%,-13%
Cc1cccc(OS(=O)(=O)NC(=O)OCC2CCCN3CCCCC23)c1 (centres undefined),·,9%[59 µM],-15%,32%,-3%
O=C(O)CC(Cn1[nH]nnc1=S)c1ccccc1 (centres undefined),·,8.9µM*,50µM*,13%,?
NC(=S)N/N=C1/CCSc2ccc3ccccc3c21,?,45µM*,-11%[11.4 µM],?,50µM*
Cc1cccc(OCC(O)CN2CC3(C)CC2CC(C)(C)C3)c1 (centres undefined),?,28µM*,18µM*,-34%,?
Cc1cc(C(=O)CSc2nc3ccc(Cl)cc3[nH]2)c(C)n1Cc1ccco1,·,·,-15%,40%,·
NS(=O)(=O)c1ccc(N2CCN(C(=O)c3ccco3)CC2)nc1,38%,·,-10%,42%,·
O=C(NCc1nc2ccccc2[nH]1)c1ccc(Cl)c(S(=O)(=O)N2CCCC2)c1,-19%,35µM*,-29%,18%,-21%
O=[N+]([O-])c1cc2c(cc1/C=N/NS(=O)(=O)c1ccc(Br)cc1)OCO2,-4%,11µM*,2%[11.4 µM],?,-37%
c1ccc(-c2nc[nH]c2-c2ccccc2)cc1,·,5%[12.7 µM],?,-13%,?
O=C(CSC1=NNC(c2ccccn2)S1)Nc1ccccc1 (centres undefined),·,?,6.3µM*,42%,5.6µM*
Cc1cc(NC(=O)CSc2ncc(C(=O)Nc3ccccc3)c(=O)n2C)no1,·,-1%[59 µM],-15%,20%,-2%
CCCCCc1cc(=O)oc2c(C(CCN3CCCCC3)c3cc(OC)c(OC)c(OC)c3)c(OC)cc(OC)c12 (centres undefined),·,-13%[59 µM],?,4%,-22%
O=C1c2[nH]nc(-c3ccccc3O)c2C(c2cccc(OCc3ccccc3)c2)N1CCCO (centres undefined),·,-1%[59 µM],-17%,27%,-15%
CCC(CC)C(=O)Nc1ccc2nc(SCC(=O)N3CCc4ccccc43)sc2c1,·,7%[59 µM],-6%,33%,-2%
CCOc1ccc2c(c1)nc(C)n2C,11%,·,-9%,22%,-7%
Cc1cc(-c2ccccc2)nc2oc(C(=O)NN)c(N)c12,-8%,24%[59 µM],-21%,37%,-20%
O=C(NCc1cccs1)C1CCN(S(=O)(=O)c2ccccc2F)CC1,5%,79µM*,-1%,41%,-6%
